The values that follow come from PubChem BioAssay (NCI).

Among the test systems are SK-MEL-2 melanoma; EKVX NSCLC; SN12C renal; UO-31 renal; TK-10 renal; ACHN renal; CAKI-1 renal; A498 renal; CCRF-CEM leukemia; MOLT-4 leukemia; SR leukemia; RPMI-8226 leukemia; OVCAR-5 ovarian; OVCAR-4 ovarian; SK-OV-3 ovarian; IGROV1 ovarian; OVCAR-3 ovarian; HS 578T breast; NCI/ADR-RES ovarian; OVCAR-8 ovarian.
Common to all, as to experiment: NCI-60 one-dose screen, 48 h (100 = growth as untreated, 0 = no growth, -100 = all killed)
Holding throughout (settings): 10 µM unless noted

About 83,000 compounds went through this panel and 20% of them were active in at least one assay; those are over-represented in the sample as a whole.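 Cell lines were cultured in 96-well plates, exposed to a single compound concentration, and assessed for percent growth 48 hours later.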 Values without a mark were called inactive. Calls of active or inactive are those of the source. Rule for the calls: active = growth percent below 10; inactive = the rest.

For `c1ccc(-c2nc3sc(-c4ccccc4)cn3n2)cc1`, the growth in the assay with SK-MEL-2 melanoma is 94.7%; in the assay with EKVX NSCLC it was 78.6%; in the assay with SN12C renal it was 79.5%; in the assay on UO-31 renal, 46.9%; with TK-10 renal, 127%; in the assay with ACHN renal it was 85.5%. Besides, the growth is 90.8% in the assay on CAKI-1 renal; 86% with A498 renal; 86.8% in the assay on CCRF-CEM leukemia; 88.6% with MOLT-4 leukemia; 90.4% with SR leukemia; 85.5% in the assay with RPMI-8226 leukemia. The growth is 122% in the assay with OVCAR-5 ovarian; 76.1% in the assay with OVCAR-4 ovarian; 94.2% in the assay on SK-OV-3 ovarian; 56.2% with IGROV1 ovarian; 83.5% with OVCAR-3 ovarian; 90.1% in the assay on HS 578T breast. The growth in the assay with NCI/ADR-RES ovarian is 85.6%.

With `Cc1cc2[nH]c(=O)c3c4ncccc4cn3c2cc1C`, the growth is 93.8% in the assay on SK-MEL-2 melanoma; 60.9% in the assay with EKVX NSCLC; 39.3% with SN12C renal; 37.1% in the assay on UO-31 renal; 18.1% in the assay on TK-10 renal; 32.2% in the assay on ACHN renal. The growth in the assay with CAKI-1 renal was -24.7% (active); in the assay on A498 renal, 105%; with CCRF-CEM leukemia, 21.7%; in the assay with MOLT-4 leukemia it was 19.4%; in the assay with SR leukemia, -1.41% (active); in the assay on RPMI-8226 leukemia, 2.89% (active). Further, the growth with OVCAR-8 ovarian is 39.6%; in the assay on SK-OV-3 ovarian it was 87.4%; in the assay with IGROV1 ovarian, 24.5%; with OVCAR-3 ovarian, -21.7% (active); with HS 578T breast it was 101%; with NCI/ADR-RES ovarian it was 34.3%.

On to `Cc1ccc(S(=O)(=O)N/N=C/C2(c3ccccc3)CC2)cc1`, for which the growth with SK-MEL-2 melanoma is 126%; in the assay on EKVX NSCLC, 99%; with SN12C renal it was 98.7%; in the assay with UO-31 renal, 93.2%; in the assay on TK-10 renal, 120%; in the assay on ACHN renal, 109%. Further, the growth in the assay with CAKI-1 renal is 92.6%; in the assay with A498 renal, 86.6%; in the assay with CCRF-CEM leukemia, 88.5%; in the assay on MOLT-4 leukemia, 90.5%; with SR leukemia it was 101%; with RPMI-8226 leukemia, 96.9%. Further, the growth is 109% in the assay on OVCAR-5 ovarian; 98.8% in the assay on OVCAR-4 ovarian; 110% with SK-OV-3 ovarian; 116% in the assay with IGROV1 ovarian; 111% in the assay with OVCAR-3 ovarian; 102% in the assay with HS 578T breast. Further, the growth with NCI/ADR-RES ovarian was 107%.

`COc1ccn2c(C(C)=O)cc(C(=O)c3ccc4c(c3)Sc3ccccc3N4)c2c1`: the growth is 27.3% in the assay with SK-MEL-2 melanoma; 37.6% in the assay with EKVX NSCLC; 25.3% with SN12C renal; 28.3% in the assay on UO-31 renal; 29.6% in the assay with TK-10 renal; 20.7% with ACHN renal. Besides, the growth in the assay on CAKI-1 renal was 15.9%; in the assay on A498 renal, -17.8% (active); in the assay on CCRF-CEM leukemia, 8.15% (active); in the assay with MOLT-4 leukemia it was 13.1%; in the assay with SR leukemia, 5.07% (active); in the assay on RPMI-8226 leukemia, 11.1%. Moreover, the growth was 36.9% in the assay on OVCAR-5 ovarian; 50.2% with OVCAR-4 ovarian; 18.8% in the assay on SK-OV-3 ovarian; 34.9% in the assay on IGROV1 ovarian; -47.8% (active) in the assay on OVCAR-3 ovarian; 41.9% with HS 578T breast. Also, the growth in the assay with NCI/ADR-RES ovarian was 12.7%.

Regarding `CCOC(=O)c1c2c(n(-c3ccc(C#N)cc3)c1-c1ccccc1)C=CCC2`, the growth with SK-MEL-2 melanoma was 79.6%; with EKVX NSCLC it was 93.2%; in the assay with SN12C renal it was 101%; in the assay on UO-31 renal it was 81.8%; in the assay on TK-10 renal it was 96.5%; in the assay with ACHN renal, 86.8%. Besides, the growth was 76.4% in the assay with CAKI-1 renal; 96.7% with A498 renal; 95.8% in the assay with CCRF-CEM leukemia; 81.2% in the assay on MOLT-4 leukemia; 92.1% with SR leukemia; 85.8% in the assay with RPMI-8226 leukemia. In addition, the growth is 96.7% in the assay on OVCAR-5 ovarian; 77.2% in the assay with OVCAR-4 ovarian; 89.6% in the assay on SK-OV-3 ovarian; 77.9% in the assay on IGROV1 ovarian; 105% with OVCAR-3 ovarian; 99.3% in the assay with HS 578T breast. Moreover, the growth in the assay with NCI/ADR-RES ovarian was 94%.

On to `CC(=O)N1N=C(c2ccc(Nc3nc(Nc4ccc(F)cc4)nc(Nc4ccc(Cl)cc4)n3)cc2)CC1c1ccc(Cl)cc1` (stereo unspecified), for which the growth in the assay with SK-MEL-2 melanoma is 109%; in the assay with EKVX NSCLC it was 87.3%; in the assay with SN12C renal, 107%; in the assay on UO-31 renal it was 56.8%; in the assay on TK-10 renal, 110%; in the assay with ACHN renal, 83.1%. Besides, the growth in the assay on CAKI-1 renal was 83%; with A498 renal, 88.9%; in the assay on CCRF-CEM leukemia, 110%; in the assay on MOLT-4 leukemia, 98.2%; in the assay with SR leukemia, 102%; in the assay with RPMI-8226 leukemia, 82.7%. In addition, the growth in the assay on OVCAR-5 ovarian is 95.1%; with OVCAR-4 ovarian, 94.2%; in the assay on SK-OV-3 ovarian, 97.2%; with IGROV1 ovarian, 66.1%; in the assay with OVCAR-3 ovarian it was 123%; with HS 578T breast, 95.8%. Further, in the assay on NCI/ADR-RES ovarian, the growth is 91.1%.

Consider `CC1(C)C2CC1C1(/C=N/NC(N)=S)C(C2)C(C#N)(C#N)C1(C#N)C#N` (stereo unspecified), for which the growth with SK-MEL-2 melanoma was 90.3%; in the assay on EKVX NSCLC, 93.8%; in the assay with SN12C renal, 87.6%; with UO-31 renal, 51.4%; in the assay with TK-10 renal it was 116%; in the assay on ACHN renal, 44.8%. The growth was 104% in the assay with CAKI-1 renal; 94.3% in the assay with A498 renal; 16% in the assay with CCRF-CEM leukemia; 11.3% with MOLT-4 leukemia; 4.63% (active) in the assay with SR leukemia; 30.4% in the assay with RPMI-8226 leukemia. In addition, the growth in the assay on OVCAR-5 ovarian is 126%; with OVCAR-4 ovarian it was 94.3%; in the assay on SK-OV-3 ovarian it was 103%; in the assay with IGROV1 ovarian, 67.1%; with OVCAR-3 ovarian it was 63.1%; in the assay on HS 578T breast, 88.7%. For the same compound, the growth in the assay on NCI/ADR-RES ovarian was 93.5%.

Regarding `CCCCCCNC(=O)Oc1ccc(/C(=C(\C)c2ccc(Cl)cc2)c2ccc(OCCN(CC)CC)cc2)cc1`, the growth is 95.6% in the assay with SK-MEL-2 melanoma; 73.6% in the assay on EKVX NSCLC; 76.2% with SN12C renal; 41.8% in the assay with UO-31 renal; 85% in the assay with TK-10 renal; 85.6% in the assay on ACHN renal. Moreover, the growth is 89.9% in the assay on CAKI-1 renal; 93.7% with A498 renal; 54.6% in the assay with CCRF-CEM leukemia; 35.3% in the assay with MOLT-4 leukemia; -10.8% (active) in the assay with SR leukemia; 51.6% in the assay with RPMI-8226 leukemia. In addition, the growth in the assay on OVCAR-5 ovarian was 72.1%; in the assay with OVCAR-4 ovarian, 60.5%; in the assay with SK-OV-3 ovarian it was 83.1%; in the assay with IGROV1 ovarian, 55.2%; in the assay with OVCAR-3 ovarian it was 67.6%; with HS 578T breast, 67.5%. The growth in the assay with NCI/ADR-RES ovarian is 72.7%.
